Reference: PubChem BioAssay
The source made the active and inactive calls.

How the values were obtained:
[1] = test system: Plasmodium falciparum Sir2 (PF13_0152, Sir2A); test: pfSir2 binders on small-molecule microarrays, primary screen, biochemical, small-molecule microarray, 635 nm fluorescence (AID 1098); conditions: small-molecule microarray binding, fluorescence 635 nm; higher = more signal;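 also: score merges spot fluorescence intensity with its signal-to-noise ratio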
[2] = small-molecule microarray binders of probe aDKK1, primary screen, biochemical, biotinylated probe, 635/667 nm fluorescence (AID 1099); conditions: higher = more signal;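 also: score merges 667nm spot fluorescence with signal to noise across triplicate slides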
[3] = small-molecule microarray binders of probe aCHRDL2, primary screen, biochemical, biotinylated probe, 635/667 nm fluorescence (AID 1100); conditions: higher = more signal
[4] = splicing luciferase reporter signal modulators, primary screen, spliceosome inhibition project, cell-based, HEK293, splice +/- reporter (AID 1101); conditions: luminescence, 24 h, higher = more signal, called active from +8 up or from −8 down;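 also: HEK293 cells carrying a splicing-competent luciferase reporter gene; test concentration not given here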
[5] = biological target: Fibroblast growth factor 10 (Homo sapiens) (UniProt O15520); test: FGF10 binders on small-molecule microarrays, primary screen, biochemical, small-molecule microarray, 635 nm fluorescence (AID 1102); conditions: FGF10 binding, fluorescence 635 nm, higher = more signal
Sequence of Fibroblast growth factor 10 (Homo sapiens) (O15520 whole entry, looked up): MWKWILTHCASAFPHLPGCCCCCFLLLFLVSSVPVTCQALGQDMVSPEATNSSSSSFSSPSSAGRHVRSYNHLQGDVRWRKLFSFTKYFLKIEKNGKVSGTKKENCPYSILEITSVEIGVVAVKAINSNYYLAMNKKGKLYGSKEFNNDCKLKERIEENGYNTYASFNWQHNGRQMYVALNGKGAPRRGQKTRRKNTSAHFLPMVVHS

[6] = test system: glycogen synthase kinase-3 (GSK3A per assay name; protocol says GSK3B); test: GSK3 binders on small-molecule microarrays, primary screen, biochemical, small-molecule microarray, 635 nm fluorescence, GSK3A (AID 1103); conditions: small-molecule microarray binding, fluorescence 635 nm; higher = more signal; also: the record names both GSK3A and GSK3B
[7] = biological target: Epidermal growth factor receptor (Homo sapiens) (UniProt P00533); test: EGFR binders on small-molecule microarrays, primary screen, biochemical, small-molecule microarray, 635 nm fluorescence (AID 1104); conditions: EGFR binding, higher = more signal;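 also: score merges 667 nm emission intensity with spot signal to noise over triplicate slides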
Sequence of Epidermal growth factor receptor (Homo sapiens) (P00533 whole entry, looked up): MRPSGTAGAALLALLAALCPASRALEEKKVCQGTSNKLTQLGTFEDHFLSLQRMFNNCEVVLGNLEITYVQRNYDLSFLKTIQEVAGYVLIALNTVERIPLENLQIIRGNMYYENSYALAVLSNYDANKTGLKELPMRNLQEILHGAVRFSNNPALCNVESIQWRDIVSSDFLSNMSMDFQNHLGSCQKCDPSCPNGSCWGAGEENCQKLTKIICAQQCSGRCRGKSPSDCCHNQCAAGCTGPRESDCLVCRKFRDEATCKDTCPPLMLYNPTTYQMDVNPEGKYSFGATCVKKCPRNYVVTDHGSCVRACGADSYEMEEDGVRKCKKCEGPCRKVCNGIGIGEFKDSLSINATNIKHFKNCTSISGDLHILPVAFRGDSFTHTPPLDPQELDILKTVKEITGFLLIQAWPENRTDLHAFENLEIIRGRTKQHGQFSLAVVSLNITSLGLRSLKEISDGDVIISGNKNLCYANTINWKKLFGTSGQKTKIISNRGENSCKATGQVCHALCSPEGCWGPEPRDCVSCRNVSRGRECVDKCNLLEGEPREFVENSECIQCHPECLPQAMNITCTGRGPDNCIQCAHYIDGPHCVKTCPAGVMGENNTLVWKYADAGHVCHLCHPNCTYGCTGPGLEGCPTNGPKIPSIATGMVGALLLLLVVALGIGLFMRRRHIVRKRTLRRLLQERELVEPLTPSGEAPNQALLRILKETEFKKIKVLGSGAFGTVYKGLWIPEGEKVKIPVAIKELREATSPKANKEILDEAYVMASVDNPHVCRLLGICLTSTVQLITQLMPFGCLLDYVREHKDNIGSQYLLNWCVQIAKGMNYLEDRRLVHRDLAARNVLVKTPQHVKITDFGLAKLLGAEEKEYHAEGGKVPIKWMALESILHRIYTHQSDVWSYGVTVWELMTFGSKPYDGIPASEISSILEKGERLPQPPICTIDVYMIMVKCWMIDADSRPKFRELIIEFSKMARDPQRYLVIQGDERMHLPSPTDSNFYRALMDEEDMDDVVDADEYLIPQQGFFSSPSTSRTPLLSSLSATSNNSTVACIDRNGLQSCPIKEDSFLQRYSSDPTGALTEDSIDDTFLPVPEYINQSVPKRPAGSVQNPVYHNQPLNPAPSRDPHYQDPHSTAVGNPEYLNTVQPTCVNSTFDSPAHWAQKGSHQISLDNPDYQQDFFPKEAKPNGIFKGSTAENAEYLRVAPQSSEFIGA

[8] = biological target: Follistatin-related protein 3 (Homo sapiens) (UniProt O95633); test: FSTL3 binders on small-molecule microarrays, primary screen, biochemical, small-molecule microarray, 635 nm fluorescence (AID 1105); conditions: FSTL3 binding, higher = more signal;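 also: score merges emission near 667 nm and signal to noise per printed spot across three slides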
Sequence of Follistatin-related protein 3 (Homo sapiens) (O95633 whole entry, looked up): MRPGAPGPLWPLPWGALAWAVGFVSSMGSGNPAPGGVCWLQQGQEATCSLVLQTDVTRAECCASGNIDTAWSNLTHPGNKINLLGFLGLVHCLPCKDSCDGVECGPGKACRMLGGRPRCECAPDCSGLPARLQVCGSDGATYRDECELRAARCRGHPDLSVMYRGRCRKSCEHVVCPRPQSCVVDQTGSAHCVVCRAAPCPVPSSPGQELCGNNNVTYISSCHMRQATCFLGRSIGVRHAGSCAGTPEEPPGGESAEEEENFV

[9] = biological target: Dickkopf-related protein 1 (Homo sapiens) (UniProt O94907); test: DKK1 binders on small-molecule microarrays, primary screen, biochemical, small-molecule microarray, 635 nm fluorescence scan (AID 1106); conditions: DKK1 binding, higher = more signal;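 also: score merges emission near 667 nm with signal to noise over three replicate slides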
Sequence of Dickkopf-related protein 1 (Homo sapiens) (O94907 whole entry, looked up): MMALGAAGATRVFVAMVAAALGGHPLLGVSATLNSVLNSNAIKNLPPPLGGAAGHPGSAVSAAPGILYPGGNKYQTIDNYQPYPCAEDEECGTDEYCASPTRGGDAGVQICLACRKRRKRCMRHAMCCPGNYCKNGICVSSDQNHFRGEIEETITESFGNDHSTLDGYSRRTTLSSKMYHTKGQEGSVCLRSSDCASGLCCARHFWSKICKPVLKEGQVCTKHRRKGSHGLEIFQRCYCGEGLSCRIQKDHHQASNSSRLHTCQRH

[10] = test system: Inhibin beta A chain (activin A); test: INHBA (activin A) binders on microarrays, primary screen, biochemical, small-molecule microarray, 635 nm fluorescence scan (AID 1107); conditions: small-molecule microarray binding, higher = more signal;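 also: mouse activin A protein probed at 4.33 µg/mL on printed slides; score merges bound-protein fluorescence near 667 nm with spot signal-to-noise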
[11] = test system: Human papillomavirus type 1a protein E7 (residues 44-93); test: HPV1a E7 fragment binders on microarrays, primary screen, biochemical, small-molecule microarray, residues 44-93, 635 nm fluorescence (AID 1108); conditions: small-molecule microarray binding, fluorescence 635 nm; higher = more signal;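 also: E7 fragment applied at 1 µg/mL in TBST for 1 h at 4 C; score combines spot fluorescence with its signal to noise ratio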
[12] = modulators of HCV replicon luciferase signal, primary screen, HCV replication inhibitor project, Huh7 cells, luciferase reporter (AID 1109); conditions: 48 h, higher = more signal;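 also: huh7 hepatoma cells harbouring a luciferase neomycin HCV replicon reporter; luciferase luminescence as measure of HCV replicon replication; test concentration not given here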
[13] = biological target: Left-right determination factor 2 (Homo sapiens) (UniProt O00292); test: LEFTY2 binders on small-molecule microarrays, primary screen, biochemical, small-molecule microarray, 635 nm fluorescence scan (AID 1110); conditions: LEFTY2 binding, higher = more signal
Sequence of Left-right determination factor 2 (Homo sapiens) (O00292 whole entry, looked up): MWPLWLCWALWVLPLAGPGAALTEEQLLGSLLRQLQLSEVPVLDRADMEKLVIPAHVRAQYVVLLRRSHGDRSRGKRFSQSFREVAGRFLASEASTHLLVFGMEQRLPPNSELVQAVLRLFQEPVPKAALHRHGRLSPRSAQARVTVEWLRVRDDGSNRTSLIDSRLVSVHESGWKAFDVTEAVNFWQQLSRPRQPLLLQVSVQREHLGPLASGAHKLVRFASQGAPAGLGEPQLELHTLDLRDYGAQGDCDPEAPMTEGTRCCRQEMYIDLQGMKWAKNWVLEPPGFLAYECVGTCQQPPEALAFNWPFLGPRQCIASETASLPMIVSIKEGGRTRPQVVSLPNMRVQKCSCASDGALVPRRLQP

[14] = biological target: Calmodulin-1 (Homo sapiens) (UniProt P0DP23); test: CALM1 binders on microarrays, EGTA buffer, profiling panel, biochemical, small-molecule microarray, Cy5-labelled CALM1 (AID 1111); conditions: Cy5-CALM1 binding fluorescence, higher = more signal;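 also: labelled calmodulin applied in Tris saline Tween buffer holding calcium plus EGTA and DTT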
[15] = biological target: Calmodulin-1 (Homo sapiens) (UniProt P0DP23); test: calcium-bound CALM1 binders on microarrays, profiling panel, artefact control for SMM control-protein annotation, biochemical, small-molecule microarray, Cy5-labelled CALM1, plus calcium (AID 1112); conditions: Cy5-CALM1 binding fluorescence, higher = more signal;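 also: score merges spot fluorescence with signal to noise from triplicate slides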
[16] = small-molecule microarray binders of probe aWnt5a, primary screen, biochemical, biotinylated probe, 635/667 nm fluorescence (AID 1113); conditions: higher = more signal;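 also: score merges 667 nm fluorescence intensity with signal-to-noise per printed feature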
[17] = small-molecule microarray binders of probe aShh, primary screen, biochemical, biotinylated probe, 635/667 nm fluorescence (AID 1114); conditions: higher = more signal;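 also: probe is biotin-labelled aShh protein from a stem cell growth factor screen; measures binding of labelled protein to compounds printed on the slide; score merges feature fluorescence at 667 nm with signal-to-noise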
[18] = small-molecule microarray binders of probe aNog, primary screen, biochemical, biotinylated probe, 635/667 nm fluorescence (AID 1115); conditions: higher = more signal;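 also: probe is biotinylated aNog protein used at 0.15 µg/mL for 1 h at 4 C; z-score combines 667 nm fluorescence of each spot with its signal to noise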
[19] = biological target: Torsin-1A-interacting protein 1 (Homo sapiens) (UniProt Q5JTV8); test: LAP1 binders from COS7 cell lysate, primary screen, small-molecule microarray, 635/667 nm fluorescence (AID 1116); conditions: COS7-hLAP1 lysate binding, 635 nm fluorescence, higher = more signal
Sequence of Torsin-1A-interacting protein 1 (Homo sapiens) (Q5JTV8 whole entry, looked up): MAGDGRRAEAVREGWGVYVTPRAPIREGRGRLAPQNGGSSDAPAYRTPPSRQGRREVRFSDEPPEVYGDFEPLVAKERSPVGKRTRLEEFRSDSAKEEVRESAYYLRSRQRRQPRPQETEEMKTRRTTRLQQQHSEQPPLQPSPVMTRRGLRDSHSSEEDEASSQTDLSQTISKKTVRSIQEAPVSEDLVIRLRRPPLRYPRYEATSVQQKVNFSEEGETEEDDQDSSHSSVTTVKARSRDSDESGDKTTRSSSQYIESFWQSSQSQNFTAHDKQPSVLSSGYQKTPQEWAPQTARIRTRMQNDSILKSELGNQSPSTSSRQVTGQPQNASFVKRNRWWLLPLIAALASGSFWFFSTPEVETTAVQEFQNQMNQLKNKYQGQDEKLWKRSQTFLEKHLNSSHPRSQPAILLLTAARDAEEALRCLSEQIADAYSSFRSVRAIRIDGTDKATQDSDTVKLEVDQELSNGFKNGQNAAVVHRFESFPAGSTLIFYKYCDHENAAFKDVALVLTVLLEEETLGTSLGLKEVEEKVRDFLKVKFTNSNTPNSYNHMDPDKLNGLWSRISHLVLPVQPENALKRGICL

[20] = biological target: Alpha-bungarotoxin (Bungarus multicinctus) (UniProt P60615); test: alpha-bungarotoxin binders on microarray, profiling panel, artefact control for SMM control protein annotation, biochemical, small-molecule microarray, Alexa647 label, 635/667 nm fluorescence (AID 1117); conditions: alpha-BTX-A647 binding fluorescence, higher = more signal
Sequence of Alpha-bungarotoxin (Bungarus multicinctus) (P60615 whole entry, looked up): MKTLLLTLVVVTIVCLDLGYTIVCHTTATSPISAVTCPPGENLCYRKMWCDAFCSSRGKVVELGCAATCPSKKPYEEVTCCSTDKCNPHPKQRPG

Structure (SMILES) | composite z-score [1] | composite z-score [2] | composite z-score [3] | z-score [4] | composite z-score [5] | composite z-score [6] | composite z-score [7] | composite z-score [8] | composite z-score [9] | composite z-score [10] | composite z-score [11] | z-score [12] | composite z-score [13] | composite z-score [14] | composite z-score [15] | composite z-score [16] | composite z-score [17] | composite z-score [18] | composite z-score [19] | composite z-score [20]
COc1ccc(C(=O)Nc2cccc(CN3C(=O)[C@@]4(O[C@@H](CCn5cc(CCO)nn5)[C@H]([Si](C)(C)c5ccc(OC)cc5)[C@H]4C)c4ccccc43)c2)cc1 | 0.758 | -0.111 | 0.124 | -1.16 (inactive) | 0.997 | 1.17 | 0.558 | 1.38 | 0.851 | 1.4 | 1.37 | -5.15 | 0.714 | 0.468 | 0.308 | -0.0403 | 0.13 | 0.153 | 0.602 | 1.6
C=CCOC(=O)[C@@H]1[C@H]2C(=O)O[C@H](c3ccccc3)[C@H](c3ccccc3)N2[C@H](c2ccc(OCCOC(=O)[C@@H]3C[C@@H]4C(=O)N[C@@H](Cc5ccccc5)C(=O)N4[C@@H]3c3cccc(OCCO)c3)cc2)[C@@]12C(=O)Nc1ccc(I)cc12 | 1.12 | -0.0053 | -0.0587 | -0.76 (inactive) | 1.21 | 0.954 | 0.934 | 1.1 | 0.991 | 1.06 | 1.36 | -1.34 | 0.692 | -0.0116 | -0.137 | -0.0516 | -0.0211 | 1.07 | 1.31 | 1.25
CS(=O)(=O)CCOC(=O)C1=CC(CCCO)=CC(c2cccs2)N(Cc2cc3c(cc2Br)OCO3)C=C1C(=O)OCCS(C)(=O)=O (stereo not given) | 0.727 | -0.0606 | 0.15 | 0.576 (inactive) | 1.04 | 1.25 | 0.259 | 1.22 | 0.238 | 1.2 | 1.27 | -1.22 | 0.858 | 1.29 | 0.671 | 0.0968 | 0.0639 | -0.261 | 0.955 | 1.8
C=C(COC)C(=O)CC[C@H](OC(C)=O)c1cccc(OCCO)c1 | -0.443 | -0.305 | -0.0122 | -0.637 (inactive) | 1.06 | 0.121 | -0.92 | -0.249 | -0.118 | 0.35 | -0.76 | -0.574 | -0.729 | -0.779 | -0.773 | -0.124 | 0.111 | -0.0428 | 0.8 | 1.24
CC(C)N1C(=O)c2ccccc2[C@@H](C(=O)NCCCN(C)C)[C@@H]1c1ccc(CO)cc1 | 1.31 | 0.744 | 1.01 | -0.472 (inactive) | 0.0328 | -0.367 | -0.568 | -0.85 | -1.25 | 0.557 | -1 | 0.19 | -0.89 | 0.341 | 0.0647 | 0.026 | -0.367 | 0.707 | 0.64 | 0.684
CS(=O)(=O)CCOC(=O)C1=CC(c2ccc(CO)cc2)=CC(C2CC2)N(Cc2cc3c(cc2Br)OCO3)C=C1C(=O)OCCS(C)(=O)=O (stereo not given) | 0.848 | 0.296 | 0.351 | 0.883 (inactive) | 1.08 | 1.18 | 0.425 | 0.932 | 0.391 | 0.701 | 1.41 | -2.3 | 0.462 | 1.38 | 0.23 | -0.0124 | 0.171 | 0.446 | 1.18 | 1.77
COc1ccc(CCNC(=O)[C@@H]2c3ccccc3C(=O)N(Cc3ccc(OC(F)(F)F)cc3)[C@H]2c2ccc(CO)cc2)cc1 | 1.7 | 0.0658 | 0.396 | 0.0514 (inactive) | 0.719 | 0.965 | -0.227 | 0.251 | -0.204 | 0.258 | 1.38 | -1.81 | -0.264 | 0.107 | -0.12 | -0.146 | -0.147 | 0.28 | 1 | -0.0177
CN(C)C(=O)[C@@]1(CCC(=O)OC(C)(C)C)N=C(c2ccc(OCCCO)cc2)O[C@H]1c1ccccc1 | 1.75 | 0.559 | 0.401 | -0.919 (inactive) | 0.0744 | 0.556 | -0.58 | -0.725 | -0.887 | 0.366 | 1.49 | -1.01 | -0.964 | 1.03 | 1 | 0.0733 | 0.357 | 0.546 | 1.41 | 0.575
[N-]=[N+]=NCc1ccccc1C[C@]1(C(=O)NCC(O)CO)N=C(c2ccc(OCCCO)cc2)O[C@H]1c1ccccc1N=[N+]=[N-] (stereo not given in full) | 0.3 | 1.38 | 1.1 | -1.58 (inactive) | 0.0684 | 0.091 | -0.166 | -0.318 | -0.894 | 0.967 | 1.38 | -1.47 | -1.22 | 1.03 | 1.04 | 0.0633 | 0.14 | 1.18 | 1.4 | 1.75
CC(C)Cc1ccc(CN2CC[C@@H](NS(=O)(=O)c3ccccc3)C2)cc1 | -0.265 | -0.367 | -0.747 | 3.53 (inactive) | -0.0725 | -0.375 | -0.608 | 0.0789 | 0.292 | 0.298 | 0.429 | -4.17 | 0.0423 | -0.856 | -0.859 | -0.176 | -0.455 | -0.438 | -0.633 | -0.577
O=C1OCCC=C[C@H]2OC34C=CCN(Cc5ccccc5)C(=O)[C@H]3N(CCCCCCO)C(=O)[C@@H]4C12 (stereo not given in full) | 1.61 | -0.189 | 0.33 | -0.205 (inactive) | -1.26 | -0.578 | -0.83 | -0.435 | -1.38 | -0.597 | 1.04 | -0.422 | -1.06 | -0.214 | 0.232 | -0.343 | -0.233 | -0.402 | 0.366 | -0.63
